The record followed here is PubChem BioAssay (NCI).

Test systems include SK-MEL-2 melanoma; EKVX NSCLC; SN12C renal; UO-31 renal; TK-10 renal; ACHN renal; CAKI-1 renal; A498 renal; CCRF-CEM leukemia; MOLT-4 leukemia.
Holding throughout (experiment): NCI-60 one-dose screen, 48 h (100 = growth as untreated, 0 = no growth, -100 = all killed)
Details in all cases: 10 µM unless noted

Compounds without any hit were thinned out: in the full panel of roughly 83,000, 20% have a hit.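 Values shown are percent growth following 48 h exposure of cells in 96-well plates to a single concentration of compound; below 10 was considered active.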 Unmarked numbers belong to inactive results. The source made the active and inactive calls.

For `CCCn1cnc2c(c1=N)C(c1ccc(F)cc1)c1sc3c(C)cccc3c1O2` (stereo not given), the growth with SK-MEL-2 melanoma is 52.8%; in the experiment with EKVX NSCLC, 37.1%; with SN12C renal it was 61.9%; with UO-31 renal it was 32.8%; with TK-10 renal it was 70.9%; in the experiment with ACHN renal, 35.5%. The growth with CAKI-1 renal was 28.6%; in the experiment on A498 renal, -19.9% (active); in the experiment with CCRF-CEM leukemia, -3.84% (active); in the experiment on MOLT-4 leukemia, 40%.

As for `Cc1nn(-c2ccccc2)c2ncnc(N/N=C/c3ccccc3)c12`, the growth is 104% in the experiment on SK-MEL-2 melanoma; 89.6% with EKVX NSCLC; 81% in the experiment with SN12C renal; 75.3% in the experiment on UO-31 renal; 113% with TK-10 renal; 85.8% in the experiment with ACHN renal. The growth is 102% in the experiment on CAKI-1 renal, 74.1% with A498 renal, 88.3% in the experiment with CCRF-CEM leukemia and 87.1% in the experiment with MOLT-4 leukemia.

For the compound `c1ccc(C(c2nc3ncncc3[nH]2)N2CSc3nc4ccccc4n3C2)cc1` (stereo not given), the growth was 103% with SK-MEL-2 melanoma; 97.5% in the experiment on EKVX NSCLC; 98.8% with SN12C renal; 82.7% in the experiment with UO-31 renal; 115% in the experiment with TK-10 renal; 94.7% in the experiment with ACHN renal. For the same compound, the growth in the experiment with CAKI-1 renal was 89.5%; in the experiment on A498 renal it was 102%; with CCRF-CEM leukemia it was 108%; in the experiment on MOLT-4 leukemia, 104%.

Regarding `COc1cc(-c2ccc3ncnc(NCc4ccccc4)c3c2)cnc1OC`, the growth in the experiment on SK-MEL-2 melanoma was 76.5%; in the experiment on EKVX NSCLC, 6.53% (active); with SN12C renal, 27.2%; with UO-31 renal, 17.7%; in the experiment with TK-10 renal, -11.7% (active); with ACHN renal it was 19.9%. Also, the growth with CAKI-1 renal is 6.95% (active); in the experiment with A498 renal, -48.8% (active); in the experiment with CCRF-CEM leukemia, 54.8%; in the experiment with MOLT-4 leukemia it was 32.1%.

Take `COc1cc(-c2nc(SCCC(C)C)nc(NNC(=O)c3ccncc3)c2C#N)cc(OC)c1OC`: the growth was 101% in the experiment on SK-MEL-2 melanoma; 54.7% in the experiment with EKVX NSCLC; 60.4% with SN12C renal; 19.3% in the experiment on UO-31 renal; 52.8% in the experiment on TK-10 renal; 23% in the experiment on ACHN renal. Also, the growth in the experiment with CAKI-1 renal is 37.8%; in the experiment on A498 renal, 41.9%; with CCRF-CEM leukemia, 95.8%; in the experiment on MOLT-4 leukemia, 68.7%.

Take `CS(=O)(=O)Nc1cc(-c2ccc3ncc(C#N)c(NCc4cccc(F)c4)c3c2)cnc1Cl`: the growth with SK-MEL-2 melanoma was -63.4% (active); in the experiment on EKVX NSCLC, -7.05% (active); with SN12C renal, 15.4%; in the experiment on UO-31 renal, 2.87% (active); with TK-10 renal it was -11% (active); in the experiment with ACHN renal, 10.1%. Besides, the growth with CAKI-1 renal is 4.52% (active); in the experiment with A498 renal, -48.9% (active); with CCRF-CEM leukemia it was 15.1%; with MOLT-4 leukemia, -10.6% (active).

Consider `O=C(Nc1nonc1-c1ccccc1)c1ccc(C(F)(F)F)cc1`, for which the growth in the experiment on SK-MEL-2 melanoma is 65.3%; with EKVX NSCLC, 84.6%; in the experiment with SN12C renal, 71.7%; in the experiment with UO-31 renal it was 91.4%; in the experiment on TK-10 renal it was 146%; in the experiment on ACHN renal, 82.1%. In addition, the growth is 85.5% in the experiment with CAKI-1 renal, 95.6% in the experiment with A498 renal, 50.8% with CCRF-CEM leukemia and 69.1% in the experiment with MOLT-4 leukemia.

Turning to `CCCCNNC(=O)c1ccc(-c2cccc(F)c2F)cc1`, the growth is 26.8% with SK-MEL-2 melanoma; 45.3% with EKVX NSCLC; 56.3% with SN12C renal; 3.46% (active) with UO-31 renal; 13.3% in the experiment on TK-10 renal; 22.4% with ACHN renal. The growth in the experiment on CAKI-1 renal is 30.9%; in the experiment on A498 renal, -6.27% (active); in the experiment on CCRF-CEM leukemia it was 27.4%; with MOLT-4 leukemia it was 27.7%.

Take `C=CCOc1cccc(/C=C2\SC(=S)N(C3CC(=O)N(c4ccc(Br)cc4)C3=O)C2=O)c1` (stereo not given): the growth in the experiment with SK-MEL-2 melanoma is 117%; in the experiment on EKVX NSCLC, 105%; with SN12C renal, 92.8%; with UO-31 renal, 89.6%; with TK-10 renal, 126%; with ACHN renal, 94.8%. In addition, the growth with CAKI-1 renal is 104%; with A498 renal it was 105%; in the experiment with CCRF-CEM leukemia, 96.7%; in the experiment on MOLT-4 leukemia it was 105%.

`CCc1ccc(SC2c3ccc(N(CC)CC)cc3Oc3nc(N)c(C#N)c(N)c32)cc1` (stereo not given): the growth with SK-MEL-2 melanoma was -48.2% (active); in the experiment on EKVX NSCLC, -54.8% (active); in the experiment on SN12C renal it was -32.9% (active); with UO-31 renal, -98.8% (active); in the experiment with TK-10 renal it was -18% (active); with ACHN renal, -53.7% (active). The growth in the experiment on CAKI-1 renal is -46.7% (active); in the experiment on A498 renal it was -8.49% (active); in the experiment on CCRF-CEM leukemia, -23.7% (active); in the experiment with MOLT-4 leukemia, -8.26% (active).

In the case of `C[C@@H](Nc1c(C#N)cnc2ccc(-c3cnc(Cl)c(NS(C)(=O)=O)c3)cc12)c1ccccc1`, the growth was -29.4% (active) in the experiment on SK-MEL-2 melanoma; -9.44% (active) in the experiment on EKVX NSCLC; 9.48% (active) in the experiment with SN12C renal; 4.15% (active) with UO-31 renal; -17.9% (active) in the experiment on TK-10 renal; 8.09% (active) in the experiment with ACHN renal. For the same compound, the growth was -18.4% (active) in the experiment with CAKI-1 renal, -49.8% (active) in the experiment with A498 renal, 2.97% (active) with CCRF-CEM leukemia and -35.6% (active) with MOLT-4 leukemia.

Take `CCCCCCCn1cc2c(NCCc3ccccc3)ncnc2n1`: the growth in the experiment with SK-MEL-2 melanoma was 127%; in the experiment on EKVX NSCLC, 84.8%; in the experiment on SN12C renal it was 93.4%; in the experiment on UO-31 renal it was 71.2%; in the experiment with TK-10 renal, 119%; in the experiment on ACHN renal it was 95.1%. In addition, the growth in the experiment with CAKI-1 renal is 78.7%; in the experiment with A498 renal it was 95.3%; with CCRF-CEM leukemia, 96.2%; with MOLT-4 leukemia, 95.4%.
